The values that follow come from PubChem BioAssay (NCI).

The panel holds about 79,000 compounds, 15% with a hit somewhere; the sample as a whole holds those more often. Values without a mark were called inactive. Active and inactive are the calls of the source. Rule as the data show it: active = growth inhibition above about 70%; inactive = the rest.

Test [1] is described as follows: NCI Yeast Anticancer Drug Screen. Data for the rad50 strain (AID 155).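 Also: 0% = growth of vehicle-only cultures of the same strain.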 The note with it: S. cerevisiae rad50 strain growth inhibition; at 50.0 µM; hits give high values. In short, it runs like this: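 Yeast carrying a defined DNA repair defect were exposed to test compounds, and growth was compared with vehicle-treated controls to give percent inhibition.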
A short description of test [2]: NCI Yeast Anticancer Drug Screen. Data for the mec2-1 strain (AID 157). The note with it: S. cerevisiae mec2-1 strain, at 50.0 µM, hits give high values. The method, boiled down: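 Each compound was tested on mec2-1 yeast, a strain altered in DNA damage repair or cell cycle control. Growth inhibition is reported relative to vehicle.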
Test [3] in a line: NCI Yeast Anticancer Drug Screen. Data for the sgs1 mgt1 strain (AID 161).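 Also: 0% = growth of cultures given vehicle only.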 The note with it: S. cerevisiae sgs1 mgt1 strain, at 50.0 µM, hits give high values. In short, it runs like this:
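Mutant yeast exposed to compound; growth scored against vehicle-only wells.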

A short description of test [4]: NCI Yeast Anticancer Drug Screen. Data for the cln2 rad14 strain (AID 165).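 Also: 0% = growth equal to vehicle treated cultures.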 The note with it: S. cerevisiae cln2 rad14 strain, at 50.0 µM, hits give high values. In short, it runs like this: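 Test compounds were added to cln2 rad14 yeast cultures; inhibition of growth was then determined by comparison with vehicle treatment.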
A short description of test [5]: NCI Yeast Anticancer Drug Screen. Data for the bub3 strain (AID 167). The note with it: S. cerevisiae bub3 mutant strain, at 50.0 µM, hits give high values. In short, it runs like this:
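Compounds were applied to a genetically altered yeast strain carrying a cell-cycle control defect. Growth inhibition was scored against vehicle-treated controls.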

Test [6] is described as follows: NCI Yeast Anticancer Drug Screen. Data for the mlh1 rad18 strain (AID 175). The note with it: S. cerevisiae mlh1 rad18 strain growth inhibition; at 50.0 µM; hits give high values. In short, it runs like this: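 Inhibition values reflect reduced growth of mutant yeast versus vehicle-treated controls following compound exposure; the mutations affect DNA damage repair.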

Turning to `CCN(CC)CC(O)Cn1cnc2c(SC)ncnc21` (stereo not given), the growth inhibition is -0.75% in test [1]; 0.6% in test [2]; -2.95% in test [3]; 5.5% in test [4]; 4.5% in test [5]; -1.9% in test [6].

With `CC1(C2(C)SCCS2)SCCS1`, the growth inhibition in test [1] is 11.2%; in test [2], 2.9%; in test [3] it was -1%; in test [4], 11.2%; in test [5], -8.55%; in test [6], 10.5%.

Turning to `CC(C(OC(=O)C1c2ccccc2-c2ccccc21)c1ccccc1)N(C)C` (stereo not given), the growth inhibition in test [1] was 99.5% (active); in test [2], 75.8% (active); in test [3], 99.5% (active); in test [4], 91.4% (active); in test [5], 99.4% (active); in test [6] it was 99.2% (active).

Turning to `O=c1cc(-c2ccc3c(c2)OCO3)oc2ccccc12`, the growth inhibition is 20.4% in test [1]; 1.8% in test [2]; 6% in test [3]; -2.35% in test [4]; -5.25% in test [5]; -3.8% in test [6].

On to `CCN(CC)C(=O)Cn1c(C)cc2ccccc21`, for which the growth inhibition was -18.1% in test [1]; -18.1% in test [2]; 7.9% in test [3]; -2.75% in test [4]; 8% in test [5]; -13.6% in test [6].

As to `CC1(CCl)C(=O)C=Cc2ccccc21` (stereo not given), the growth inhibition is 6.45% in test [1]; 0.7% in test [2]; -5.1% in test [3]; -6.8% in test [4]; 5.3% in test [5]; -3.45% in test [6].

In the case of `Cc1ccc(C2=CSC3=NCCN23)cc1Cl`, the growth inhibition is -29.9% in test [1]; -43.8% in test [2]; 5.3% in test [3]; -6.3% in test [4]; -17.9% in test [5]; 23.4% in test [6].

As to `COc1ccc(-c2c(C#N)c(S)n(C3OC(COC(C)=O)C(OC(C)=O)C(OC(C)=O)C3OC(C)=O)c(=O)c2C#N)cc1` (stereo not given), the growth inhibition in test [1] was -18.1%; in test [2] it was -12.2%; in test [3] it was -6.3%; in test [4], -16.3%; in test [5], 16.4%; in test [6] it was 14%.

On to `CC(=O)N1C(Nc2ccccc2)CCN1c1ccccc1` (stereo not given), for which the growth inhibition was -24.2% in test [1]; -31.5% in test [2]; -14.1% in test [3]; 10.9% in test [4]; 2.05% in test [5]; -8.35% in test [6].

Regarding `O=c1c2c([nH]n1-c1ccccc1)-c1ccccc1CS2`, the growth inhibition in test [1] was 40.2%; in test [2], 15.9%; in test [3], 37.8%; in test [4], 9.55%; in test [5] it was 40.6%; in test [6], 28.9%.

Regarding `Nc1nc2c(ncn2CC2CCOC2=O)c(=O)[nH]1` (stereo not given), the growth inhibition in test [1] was -19.1%; in test [2], -17.9%; in test [3], -18.7%; in test [4] it was 4.4%; in test [5] it was -5.85%; in test [6] it was -14.8%.

For the molecule `CC1=CC(=O)[C@@H](O)[C@]2(C)[C@H]3[C@@]4(O)OC[C@]35[C@H]([C@@H](CO)[C@H]4O)[C@@H](OC3OC(CO)C(O)C(O)C3O)C(=O)O[C@@H]5C[C@@H]12` (stereo not given in full), the growth inhibition in test [1] is -9.55%; in test [2] it was -14.5%; in test [3] it was -19.2%; in test [4], 2.65%; in test [5] it was -25.1%; in test [6], -25.9%.

Take `CCOC(=O)C(N=Cc1ccc([N+](=O)[O-])cc1)C(O)c1ccc([N+](=O)[O-])cc1` (stereo not given): the growth inhibition in test [1] was 9.55%; in test [2] it was 5.15%; in test [3], 1.8%; in test [4], 14.9%; in test [5], 2.2%; in test [6], 7.75%.

Regarding `O=C1c2ccccc2C(=O)N1C/C=C/CN1C(=O)c2ccccc2C1=O`, the growth inhibition in test [1] was 6.85%; in test [2] it was -5.7%; in test [3], 12.2%; in test [4] it was -9.4%; in test [5] it was 8.05%; in test [6], 2.5%.

Take `CCCCC(CC)(CO)CCC` (stereo not given): the growth inhibition is -8.75% in test [1]; -19% in test [2]; -13.7% in test [3]; 2.55% in test [4]; -9.45% in test [5]; 4% in test [6].

Regarding `CCOP(=O)(OCC)OC1CC(n2cnc3c(N(CC)CC)ncnc32)OC1CO[Si](C)(C)C(C)(C)C` (stereo not given), the growth inhibition in test [1] was 19.1%; in test [2] it was 8.65%; in test [3], 54%; in test [4] it was 38.8%; in test [5] it was 47.9%; in test [6], -16.1%.

`CS(=O)(=O)NCC1OC(n2cnc3c(N)ncnc32)C(O)C1O` (stereo not given): the growth inhibition was 12.2% in test [1]; -9.3% in test [2]; 19% in test [3]; -5.95% in test [4]; 30.5% in test [5]; 1.8% in test [6].

In the case of `O=C1C=CC(=CC=C2C=CN(CCCCCCO)C=C2)C=C1`, the growth inhibition in test [1] was 18.4%; in test [2] it was 6.05%; in test [3] it was 26.2%; in test [4], 13.8%; in test [5], 8.65%; in test [6], 16.1%.

Take `Cn1c(COC(=O)NC2CCCCC2)c(COC(=O)NC2CCCCC2)c2ccc3cc(C=O)ccc3c21`: the growth inhibition is 5.95% in test [1]; 7.85% in test [2]; -14.5% in test [3]; -3.95% in test [4]; -10.4% in test [5]; -27.3% in test [6].

Take `CCCC(=O)Nc1cn(COC)c(C(=O)N2C[C@H]3C[C@@]34C2=CC(=O)c2[nH]cc(C)c24)n1`: the growth inhibition in test [1] was 49.9%; in test [2], 22.1%; in test [3], 56%; in test [4], 19.9%; in test [5], 40.8%; in test [6], 58.8%.
